This is a sample that favours compounds with a hit; in the whole collection about 1.4% have one here.
Mtb MbtI inh – blocks the Mycobacterium tuberculosis siderophore enzyme MbtI | inhibition, % (test concentration not listed) | AID 493033 | P9WFX0 | 100,000 compounds, 0.89% hits | purified MbtI enzyme, fluorescence intensity read-out; in the data active = inhibition mostly above about 56%, no sharp cut-off; inactive = mostly below about 77%
AID504770 – growth inhibitors of E. coli YBA685 in a screen for V. cholerae RctB (chromosome II replication) inhibitors; E. coli YBA685 rctB-dependent plasmid, OD600 growth, 3 h; hits give low values; z-score (concentration not given with the values); 130,000 compounds, 0.27% hits; AID 504770; in the data active = z-score below about -2, passing the limit was not always enough
PV pol inh – inhibitors of poliovirus RNA polymerase binding and polymerization. AID 588519. poliovirus polymerase elongation, fluorescence polarization; hits give low values. % elongation, % (compound at 16.7 µg/mL). 150,000 compounds, 0.66% hits; in the data active = % elongation below about 90%
Mtb MenB inh – Mtb MenB enzyme inhibition; inhibition, % (concentration not given with the values); AID 540299; MenB enzyme assay, absorbance read-out; P9WNP5; 100,000 compounds, 0.43% hits; in the data active = inhibition above about 21%, passing the limit was not always enough
Target sequence (P9WNP5 whole entry, looked up): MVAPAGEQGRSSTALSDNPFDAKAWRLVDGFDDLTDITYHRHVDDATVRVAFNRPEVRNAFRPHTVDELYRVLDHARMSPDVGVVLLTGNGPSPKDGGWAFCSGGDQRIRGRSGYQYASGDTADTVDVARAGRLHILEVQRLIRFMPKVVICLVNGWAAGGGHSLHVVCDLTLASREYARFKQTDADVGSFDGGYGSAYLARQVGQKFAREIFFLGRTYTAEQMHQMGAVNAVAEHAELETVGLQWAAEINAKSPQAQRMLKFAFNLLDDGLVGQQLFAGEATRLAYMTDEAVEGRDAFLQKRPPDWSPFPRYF
* hit, by the source's call.

For CCOC(=O)c1c(NC(=O)c2cc(-c3cccc(Cl)c3)on2)sc(C)c1C the results were PV pol inh 96.0.
`O=C1CCCC2=C1C(c1cccs1)C1C(=O)c3ccccc3C1=N2` (stereo not drawn) gave AID504770 -0.55, PV pol inh 72.0* and Mtb MenB inh -14.6.
O=C1COc2ccc(C(=O)CSC(=S)N3CCCC3)cc2N1 was read as Mtb MbtI inh 88.5, AID504770 2.3, PV pol inh 81.0* and Mtb MenB inh -49.4.
For CC(C)N(C(=O)NC(=O)Nc1ccc(C=C(C#N)C#N)cc1)S(C)(=O)=O the results were Mtb MbtI inh 12.6, AID504770 -0.25, PV pol inh 88.0* and Mtb MenB inh -143.4.
For Cc1cc(-n2sc3ccccc3c2=O)c2ccccc2n1 the results were Mtb MbtI inh -1.8, AID504770 1.85, PV pol inh 121.0 and Mtb MenB inh 2.5.
CCc1c(C)sc(NC(=O)C2CC3CCC2C3)c1C(=O)OC (stereo not drawn) was read as AID504770 0.85, PV pol inh 88.0* and Mtb MenB inh -7.5.
For O=C1c2ccccc2C(=O)c2c1oc1c3c(ccc21)OCN(C1CCCC1)C3 the results were Mtb MbtI inh -0.4, AID504770 -0.4, PV pol inh 83.0* and Mtb MenB inh 5.0.
`CNc1nnc(Sc2nnc(NC)s2)s1` gave Mtb MbtI inh 90.4*, AID504770 -1, PV pol inh 91.0 and Mtb MenB inh -16.3.
For COc1ccc(CCNC(=O)CSc2nnc(C)s2)cc1OC the results were Mtb MbtI inh -1.2, AID504770 0.6, PV pol inh 102.0 and Mtb MenB inh -4.0.
`CC1SC(=S)NN1c1ccccc1` (stereo not drawn) gave Mtb MbtI inh 88.0*, AID504770 -0.7 and PV pol inh 98.0.
Cc1ccccc1C(=O)NN1C(=O)c2ccccc2C1=O was read as Mtb MbtI inh -0.7, AID504770 -0.3, PV pol inh 101.0 and Mtb MenB inh 32.7*.
For O=C1c2ccccc2C(=O)c2c1oc1c3c(ccc21)OCN(CC1CCCO1)C3 (stereo not drawn) the results were Mtb MbtI inh 1.2, AID504770 0.3, PV pol inh 88.0* and Mtb MenB inh -27.4.
`O=c1[nH]c(SCc2ccccc2)nc2c1CCCC2` gave PV pol inh 111.0.
For Oc1ccc(C(=S)N2CCN(Cc3ccccc3)CC2)cc1 the results were Mtb MbtI inh 93.9*, AID504770 -0.4, PV pol inh 98.0 and Mtb MenB inh -14.8.
Cc1ccc(C(N)=S)c(=O)[nH]1 was read as Mtb MbtI inh 172.6, AID504770 -0.2, PV pol inh 85.0* and Mtb MenB inh -54.9.
S=c1[nH]nc(SCc2cccs2)s1 was read as Mtb MbtI inh 102.2*, AID504770 0.15, PV pol inh 98.0 and Mtb MenB inh 2.9.
For Cc1c(C(=O)CSc2ncc(C#N)c(N)n2)c2ccccc2n1C the results were AID504770 0.15, PV pol inh 102.0 and Mtb MenB inh 29.6*.
CC1CCc2cc(F)cc3c(=O)c(C(=O)O)cn1c23 (stereo not drawn) was read as Mtb MbtI inh -0.8, AID504770 -3.35*, PV pol inh 100.0 and Mtb MenB inh -4.7.
`N[n+]1cnn(CC(=O)c2ccc(Cl)cc2)c1` gave Mtb MbtI inh 10.9, AID504770 -0.85, PV pol inh 102.0 and Mtb MenB inh -64.9.
`CCOc1ccc2nc(N3CCC(C(=O)NCCOC)CC3)sc2c1` gave Mtb MbtI inh -1.4, AID504770 0.4, PV pol inh 100.0 and Mtb MenB inh 2.6.
Screening CC(C)Cn1cc(NC(=O)Nc2cccc(C(F)(F)F)c2)c2ccccc2c1=O returned PV pol inh 70.0*.
Screening CCOc1ccc(CCNC(=O)c2cnc3sc(N4CCCCCC4)nn3c2=O)cc1 returned PV pol inh 107.0.
For C/C(=C/C(=O)O)C(=O)Nc1nc(-c2cccs2)cs1 the results were Mtb MbtI inh 71.8*, AID504770 0.15 and Mtb MenB inh -9.5.
For c1ccc(CNc2cccc3nonc23)cc1 the results were Mtb MbtI inh -2.8, AID504770 -0.05 and PV pol inh 100.0.
For COC(=O)c1c(NC(=O)CCCOc2ccc(C(C)(C)C)cc2)sc2c1C(C(=O)OC)CC2 (stereo not drawn) the results were PV pol inh 62.0*.
Screening CS(=O)(=O)c1nc(-c2ccc(Cl)cc2)n[nH]1 returned AID504770 -0.55, PV pol inh 100.0 and Mtb MenB inh 0.0.
c1ccc(CNCCc2c[nH]c3ccccc23)cc1 was read as Mtb MbtI inh -2.2 and AID504770 0.95.
`CCOC(=O)c1c(NC(=S)Nn2cnnc2)sc2c1CCCCCC2` gave Mtb MbtI inh 89.2*, AID504770 -0.75, PV pol inh 98.0 and Mtb MenB inh -40.8.
C=CCn1c(C)c(/C=C/C2=CCN(C)CC2)c2ccccc21 was read as Mtb MbtI inh 78.8, AID504770 -0.5, PV pol inh 78.0 and Mtb MenB inh -168.4.
`CCOC(=O)/C(=N\O)c1c(C)nn(C)c1C` gave Mtb MbtI inh -11.2, AID504770 -2.05, PV pol inh 101.0 and Mtb MenB inh 7.9.
Screening COc1ccc2c(c1)Cc1sc(NC(=O)c3ccc(OC)c(Br)c3)nc1-2 returned Mtb MbtI inh -6.7, AID504770 0.25, PV pol inh 87.0* and Mtb MenB inh -3.4.
`CC(C)CCN1COc2ccc3c4c(oc3c2C1)C(=O)c1ccccc1C4=O` gave Mtb MbtI inh 3.3, AID504770 -0.3, PV pol inh 92.0 and Mtb MenB inh -0.7.
Screening COC(=O)c1c(-c2cccs2)csc1NC(=O)COc1ccc(C)cc1 returned PV pol inh 96.0.
Screening Cc1cc(C)nc(SCC(=O)OCc2cc(=O)n3ccsc3n2)n1 returned Mtb MbtI inh 70.5, AID504770 -0.15, PV pol inh 103.0 and Mtb MenB inh 1.7.
Screening Cc1ccc(C(=O)Cn2nnc(-c3ccccc3)n2)c(C)c1 returned Mtb MbtI inh -5.2, AID504770 0.8, PV pol inh 110.0 and Mtb MenB inh 6.4.
O=C(NC1CCCc2ccccc21)c1cc(S(=O)(=O)N2CCCCC2)c[nH]1 (stereo not drawn) was read as Mtb MbtI inh -6.4, AID504770 2, PV pol inh 101.0 and Mtb MenB inh -44.3.
For CCn1c(SCC(=O)Nc2ccc3[nH]c(=O)[nH]c3c2)nnc1-c1cccs1 the results were Mtb MbtI inh 16.4, AID504770 1.25, PV pol inh 106.0 and Mtb MenB inh -9.0.
`S=c1[nH]nc(CNc2cccc(Cl)c2)o1` gave Mtb MbtI inh 83.7*, AID504770 -1.45, PV pol inh 100.0 and Mtb MenB inh -25.5.
Screening CC1(C)C(=O)NCCN1C(=O)CCC(=O)O returned Mtb MbtI inh -2.2, AID504770 -0.35, PV pol inh 100.0 and Mtb MenB inh 30.9*.
`O=S(=O)(c1ccc(Cl)c(Cl)c1)N1CCOCC1` gave AID504770 0.
Oc1ccccc1OCc1nc2ccccc2s1 was read as Mtb MbtI inh 51.8*, AID504770 0 and PV pol inh 102.0.

Assay outcomes deposited in PubChem BioAssay by ICCB-Longwood Screening Facility, Harvard Medical School.
